# Assay outcomes from PubChem BioAssay.
# Only some compounds are listed: those with a hit (about 12% of all), similar ones and a draw of the others.
# BAZ2B inh – qHTS Assay for Inhibitors of BAZ2B; Bromodomain adjacent to zinc finger domain protein 2B (Homo sapiens), Q9UIF8; AlphaScreen BAZ2B-H3K14Ac peptide displacement; Potency, µM (doses to about 114 µM), most hits filed as inhibitors; 4.4% of 360,000 active; further: nearly all actives have a fitted effect of over 60% in size
#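 In this displacement format the biotinylated H3(5-23) peptide acetylated at Lys14 serves as ligand at 50 nM, with BAZ2B at 50 nM in PBS pH 7.4 containing 0.01% Tween-20. Donor and acceptor beads are 10 ug/mL final.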
# G9a block – qHTS Assay for Inhibitors of Histone Lysine Methyltransferase G9a; 8.8% of 350,000 active; AID 504332, 2011; Histone-lysine N-methyltransferase EHMT2 (Homo sapiens), Q96KQ7; Potency, µM (titrated, usually from 102 µM), most hits filed as inhibitors; G9a H3K9 monomethylation, AlphaScreen, 2 h; further: nearly all actives have a fitted effect of over 75% in size
# Target sequence (Q96KQ7 913-1193 limits assumed): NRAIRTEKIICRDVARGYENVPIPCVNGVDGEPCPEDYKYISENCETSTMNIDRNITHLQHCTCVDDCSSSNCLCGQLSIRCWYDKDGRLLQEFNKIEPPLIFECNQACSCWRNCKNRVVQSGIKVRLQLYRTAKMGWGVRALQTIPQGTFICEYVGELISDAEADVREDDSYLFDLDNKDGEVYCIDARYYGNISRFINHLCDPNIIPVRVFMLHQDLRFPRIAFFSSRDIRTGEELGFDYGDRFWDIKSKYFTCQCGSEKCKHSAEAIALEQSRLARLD
#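 Using a bead-based AlphaScreen, monomethylated H3K9 product from 2 h room-temperature reactions (G9a 20 nM, peptide 500 nM, SAM 20 uM) was detected with 0.5 ug/mL rabbit anti-H3K9me1 antibody.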
# JMJD2A Tudor – qHTS Assay for Inhibitors of JMJD2A-Tudor Domain; Lysine-specific demethylase 4A (Homo sapiens), O75164; AlphaScreen JMJD2A-Tudor / H3K4me3 peptide binding; Potency, µM (doses to about 114 µM), actives largely listed as inhibitors; 4.4% of 390,000 active; AID 504339, 2011; further: nearly all actives have a fitted effect of over 50% in size
# L3MBTL1 block – qHTS Assay for the Inhibitors of L3MBTL1; Lethal(3)malignant brain tumor-like protein 1 (Homo sapiens), Q9Y468; AlphaScreen L3MBTL1–H3K9me1 peptide binding; Potency, µM (highest dose often 57.1 µM), actives largely listed as inhibitors; 0.66% of 230,000 active; further: nearly all actives have a fitted effect of over 60% in size
#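 Displacement of a biotinylated histone H3(1-15) peptide monomethylated at Lys9 (75 nM) from L3MBTL1 (50 nM) was measured by AlphaScreen after a 30 min room-temperature compound incubation; cefsulodin titration served as intraplate control.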
# Sfp PPTase inh – qHTS Assay for Inhibitors of Bacillus subtilis Sfp phosphopantetheinyl transferase (PPTase); 4'-phosphopantetheinyl transferase ffp (Bacillus subtilis), Q9F4F7; Biochemical Sfp PPTase activity, qHTS; Potency, µM, usual class: inhibitors; 3.5% of 310,000 active; AID 1490, 2009;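 further: the enzyme is Sfp with the accession as filed and its product quenches rhodamine fluorescence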
#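 Fluorescence-quenching assay with 15 nM Sfp, 5 uM rhodamine-CoA and 12.5 uM BHQ-2-labelled ybbR peptide in pH 7.6 Hepes/MgCl2 buffer. Enzyme was pre-incubated with compound for 15 min at room temperature. Rate was taken from the 30-min fluorescence change (525/598 nm).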
# HP1b chromo inh – HTS for Inhibitors of HP1-beta Chromodomain Interactions with Methylated Histone Tails; Chromobox protein homolog 1 (Homo sapiens), P83916; AlphaScreen HP1-beta / biotin-H3K9me3 peptide binding; Potency, µM (titrated, usually from 114 µM), most hits filed as inhibitors; 0.56% of 390,000 active; AID 540317, 2011; further: nearly all actives have a fitted effect of over 70% in size
# Target sequence (P83916 whole entry, looked up): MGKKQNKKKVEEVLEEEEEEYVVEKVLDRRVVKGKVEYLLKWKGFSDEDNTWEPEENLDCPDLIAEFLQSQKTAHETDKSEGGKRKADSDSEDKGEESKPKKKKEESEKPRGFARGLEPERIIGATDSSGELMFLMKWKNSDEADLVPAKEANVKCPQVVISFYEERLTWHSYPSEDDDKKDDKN
#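 HP1-beta protein (50 nM final) preincubated 30 min at room temperature with biotinylated H3(1-18)K9me3 peptide (50 nM) in PBS pH 7.4, 0.01% Tween-20, then compound added for 30 min. AlphaScreen streptavidin donor/nickel chelate acceptor beads (10 ug/mL final), 30 min dark, luminescence read.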
# Numbers stand for hits; . = inactive; ? = inconclusive; / = not tested or not shown; ! = not confirmed by another sample; [ ] = dose if it differs, or a comment. The call rests on the fitted dose curve; in most records, active means well fitted curve in the direction sought with a large enough effect; inconclusive means small, poorly fitted or top-dose-only effect, or another doubt; inactive means no such curve, though single readings can be large; an effect the other way counts as inactive or inconclusive.
SMILES,BAZ2B inh,G9a block,JMJD2A Tudor,L3MBTL1 block,Sfp PPTase inh,HP1b chromo inh
Clc1ccc(-c2c[n+]3c(n2-c2ccccc2)SCC3)cc1,.,56µM,.,.,.,.
COC(=O)c1ccc(NC(=O)c2ccc[n+]([O-])c2)cc1,.,.,.,/,.,.
O=S(=O)(Nc1nc2ccccc2nc1Cl)c1ccccc1C(F)(F)F,.,71µM,.,/,.,.
O=C(COC(=O)C12CC3CC(CC(Cl)(C3)C1)C2)NCc1ccco1,/,/,.,/,/,.
Oc1ccc(CN2CCCCC2)c2cccnc12,3.2µM,?,8.9µM,?,.,.
O=C(COc1cccc2ccccc12)N/N=C/c1ccncc1,.,.,.,.,.,.
CCN(C(=O)c1nn(-c2ccc(C)cc2)c(=O)c2c1c1ccccc1n2C)c1ccc(F)cc1,/,1.3µM,.,/,/,.
Clc1cccc(Nc2ncnc3c2nc2n3CCCCC2)c1,.,.,.,/,/,.
CC(=O)c1ccc(Nc2cc(C)nc3nc(Cc4ccccc4)nn23)cc1,.,?,.,/,/,.
CCN(c1ccccc1)S(=O)(=O)c1ccc2[nH]cc(C(=O)NCCOC)c(=O)c2c1,.,.[12.7 µM],.,.,.,.
Cc1ccc(OCC(=O)N2CCc3ccccc32)cc1,.,.,.,.,.,.
Cc1cc(C)n2cc(CSc3nnnn3-c3ccc(Cl)cc3)nc2n1,.,40µM,.,.,?,.
CCOC(=O)c1[nH]c2ccccc2c1NC(=O)Nc1ccc(OC)cc1,.,50.1µM,.,.,.,.
CCCOc1ccc(/C(O)=C2\C(=O)C(=O)N(CCCOC)C23C(=O)N(C)c2ccccc23)cc1 (stereo not given),.,.[2.33 µM],.,.,.,.
N=C1/C(=C/c2coc3ccccc3c2=O)C(=O)N=C2SC(c3ccco3)=NN12,71µM,/,?,?,40µM,.
O=C1NCN(c2ccccc2)C12CCN(CCCC(c1ccc(F)cc1)c1ccc(F)cc1)CC2,?,10µM,40µM,?,79µM!,.
CCCCCCCC/C=C/CCCCCCCC(=O)NCCOP(=O)(O)O,/,/,/,/,.,/
CCOC(=O)c1c(/N=C/N(C)C)sc(/C=N/Nc2ccccc2)c1-c1ccccc1Cl,.,39.8µM,?,.,.,.
Nc1ccc(-c2nc3ccc(N)cc3[nH]2)cc1,?,.,56.2µM,.,.,?
CCOc1ccc(C(=O)Nc2cc(NC(=O)c3ccco3)ccc2OC)cc1Br,.,.,.,/,/,.
CCCCCCCCCCCCCCCC(=O)C(F)(F)F,/,/,/,/,.,/
COc1ccc(-c2n[nH]c(=S)n2Cc2ccco2)cc1,.,?,14.1µM,/,.,.
O=C(NCc1ccc(F)cc1)C1CCN(c2cnccn2)CC1,.,/,25µM,.,.,.
COc1ccc(S(=O)(=O)Nc2ccc3c(c2)C(=O)N([C@H](C)CO)C[C@H](C)[C@@H](CN(C)C(=O)Nc2ccc(C(F)(F)F)cc2)O3)cc1,/,/,.,.,/,.
COC(=O)c1cc2oc(C)cc2n1CC(=O)N(C)c1ccccc1,.,?,?,.,?,.
SMILES,BAZ2B inh,G9a block,JMJD2A Tudor,L3MBTL1 block,Sfp PPTase inh,HP1b chromo inh
COc1ccc(Cn2c(O)cc(=O)[nH]c2=O)cc1,.,10µM,.,.,45µM,.
CN(C)C(=O)c1ccc(-c2ccc3ncnc(N4CCOCC4)c3c2)cc1,/,.[0.501 µM],/,/,.,/
O=C(NCc1ccccc1Cl)c1ccc2c(=O)n(CCCN3CCCC3=O)c(=S)[nH]c2c1,.,.,.,.,.,.
CCc1ccc(/C=N/Nc2nn[nH]n2)cc1,?,10µM,?,.,.,.
Cc1ccc(C(=O)C2=C(O)C(=O)N(Cc3cccnc3)C2c2ccc(Cl)cc2)o1 (stereo not given),.,50µM,.,/,.,.
COc1ccc(-c2cc(-c3cccs3)c(C#N)c(SCC(=O)NCc3ccco3)n2)cc1,.,.,.,.,56µM,.
C/C(=C\c1ccc(C)o1)C(=O)c1c(C)cc(C)[nH]c1=O,/,50µM,.,/,32µM,.
COC(=O)NC(/C=C/c1ccco1)[C@@]1(C(=O)OC)CCCC1=O (stereo not given in full),/,/,/,/,.,/
N#Cc1nc(-c2ccc(OCc3ccccc3Cl)cc2)oc1NCCCn1ccnc1,.,?,/,/,.,/
O=C1CCCN1CCCNC(=S)Nc1ccc(Nc2ccccc2)cc1,?,/,.,.,56µM,.
O=C1OCc2ccc([N+](=O)[O-])cc21,/,/,.,/,/,.
COc1cc(/C=C/C(=O)Nc2ccc(S(=O)(=O)Nc3onc(C)c3C)cc2)cc(OC)c1OC,/,/,.,/,/,.
COc1ccccc1NC(=O)N1CC(=O)Nc2sc3c(c2C1c1ccccc1)CCCC3 (stereo not given),?,.,.,/,/,.
O=C(O)CSc1nc2ccccc2n1Cc1ccccc1,.,.,89.1µM,.,.,.
COc1ccccc1C(C)NCC(=O)NC(=O)NCc1ccco1 (stereo not given),50µM,.,?,.,/,.
COc1ccc(-c2cc(-c3ccccc3)nc(SCC(=O)Nc3ccccc3C)c2C#N)cc1,.,13µM,.,/,/,.
Cc1cccc(N2CCN(CC(=O)Nc3ccccc3[N+](=O)[O-])CC2)c1C,.,.,.,.,.,.
COC(=O)c1[nH]c2cccc(OC)c2c1NC(=O)CCN1CCSCC1,.,.,.,.,.,.
CN1CCN(Cc2cccc(Oc3ccccc3)c2)CC1,.,71µM,.,/,.,.
Cc1ccc(CCNC(=O)CC2Oc3ccc(C)cc3NC2=O)cc1 (stereo not given),.,.,.,.,.,.
Cc1cc(C)n(CCNC(=O)c2ccco2)n1,.,?,.,/,.,.
CC(=O)Nc1ccc(NC(=O)C(C)OC(=O)c2ccc3[nH]c(C)c(C)c3c2)cc1 (stereo not given),.,50µM,?,.,/,.
Cc1noc(C)c1COc1ccccc1C(=O)N(C)CC(=O)Nc1ccc(F)c(F)c1F,.,.[2.33 µM],.,.,/,.
CCOC(=O)Nc1ccc(C(=O)c2ccncc2)cc1,.,/,.,.,.,.
